# Measured values taken from PubChem BioAssay (NCATS).
# Unmarked numbers belong to inactive results. Inconclusive results are not listed. Entries that show only a call come without a potency. Activity calls are given as the source filed them. Calls follow the shape of the dose curve; as a rule, active = well fitted curve in the direction sought with a large enough effect; inconclusive = small, poorly fitted or top-dose-only effect, or another doubt; inactive = no such curve, though single readings can be large; an effect the other way counts as inactive or inconclusive. Numbered stars: 1 amine (or outer) side, 2 acyl side, 3 side chain; on linkers, the order of the positions; unused ones are H or OH. Bridge positions count the residues as written; N and C are the ends. Square brackets hold non-standard residues; d marks the D form. Peptide text beside a SMILES is read from it. ξ: configuration not given here. Phe(3R-OH) = O=C([C@@H](N[*:1])[C@H](O[*:3])c1ccccc1)[*:2]; NMeTrp(4-OMe) = CN[C@@H](Cc1c[nH]c2cccc(OC)c12)C(=O)O; ξThr(3R)(O-yl) = C[C@@H](O[*:3])C(N[*:1])C(=O)[*:2]; NMeThr(3ξ) = CN[C@H](C(=O)O)C(C)O; NMeL = CN[C@@H](CC(C)C)C(=O)O; NMeV = CN[C@H](C(=O)O)C(C)C; ξIle = CC[C@H](C)C(N)C(=O)O; ξV = CC(C)C(N)C(=O)O
# Assays:
# [1] = OV-KATE Cancer Cell Toxicity qHTS against the NCATS CANVASS Library (AID 1347345)
# Outline: (§1)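 ATP content after 72 h treatment, detected by CellTiter-Glo luminescence (15min room-temperature development), reflects cell viability. Wells contained 1000 cells and received compounds at 11 concentrations.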
# [2] = HPAF-II Cancer Cell Toxicity qHTS against the NCATS CANVASS Library (AID 1347346); also: nearly all actives have a fitted effect of over 55% in size; also: potency is read from the fitted curve at half-maximal effect
# Outline: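 1000 HPAF-II cells/well; 4 h pre-incubation; 11-pnt compound titration; 72 h, 37 degrees C/5% CO2; CellTiter-Glo, 15 min RT; luminescence read.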
# [3] = OV-SAHO Cancer Cell Toxicity qHTS against the NCATS CANVASS Library (AID 1347348); also: series mostly up to about 38 µM; nearly all actives have a fitted effect of over 55% in size
# Outline: as §1
# [4] = COV-362 Cancer Cell Toxicity qHTS against the NCATS CANVASS Library (AID 1347352); also: series mostly up to about 38 µM
# Outline: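 1000 cells/well, 4 h pre-incubation 37 °C/5% CO2; 11-pnt titration; 72 h; CellTiter-Glo 15 min RT, luminescence.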
# [5] = HPAF-II 24hr Apoptosis Induction qHTS against the NCATS CANVASS Library (AID 1347356)
# Outline: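 500 HPAF-II cells/well; compounds in 11-pnt qHTS; 24 h, 37 C/5% CO2; Caspase-Glo 3/7 added, 15 min RT dark; luminescence read. Doxorubicin control.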
# [6] = HEK293 18hr Apoptosis Induction qHTS against the NCATS CANVASS Library (AID 1347357)
# Outline: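 HEK293 cells (500/well, DMEM + 10% FBS) treated with an 11-point series for 18 h at 37 degrees C. Caspase-3/7 activity read by Caspase-Glo luminescence after 15 min at room temperature.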
# [7] = HPAF-II 12hr Apoptosis Induction qHTS against the NCATS CANVASS Library (AID 1347358)
# Outline: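 Caspase-Glo 3/7 luminescence (DEVD substrate) reports caspase activity in HPAF-II cells after 12 h compound treatment at 37 degrees C. Compounds were tested in an 11-point series. Doxorubicin served as control.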
# [8] = HEK293 24hr Apoptosis Induction qHTS against the NCATS CANVASS Library (AID 1347359)
# Outline: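 HEK293 cells (500/well, DMEM + 10% FBS) were exposed to compounds in an 11-point series for 24 hours at 37 degrees C, then caspase-3/7 activity was read by Caspase-Glo DEVD luciferase luminescence after 15 min.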
# [9] = HPAF-II 18hr Apoptosis Induction qHTS against the NCATS CANVASS Library (AID 1347360)
# Outline: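 HPAF-II cells at 500/well were exposed for 18 h at 37 C to an 11-point compound series. Caspase-3/7 activity was read by Caspase-Glo luminescence after 15 min at RT.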
# [10] = target: Luciferin 4-monooxygenase (Photinus pyralis) (UniProt P08659); assay: Firefly luciferase counterscreen qHTS: Assay Interference Panel against the NCATS CANVASS Library (AID 1347363); also: series mostly up to about 57 µM
# Sequence of Luciferin 4-monooxygenase (Photinus pyralis) (P08659 whole entry, looked up): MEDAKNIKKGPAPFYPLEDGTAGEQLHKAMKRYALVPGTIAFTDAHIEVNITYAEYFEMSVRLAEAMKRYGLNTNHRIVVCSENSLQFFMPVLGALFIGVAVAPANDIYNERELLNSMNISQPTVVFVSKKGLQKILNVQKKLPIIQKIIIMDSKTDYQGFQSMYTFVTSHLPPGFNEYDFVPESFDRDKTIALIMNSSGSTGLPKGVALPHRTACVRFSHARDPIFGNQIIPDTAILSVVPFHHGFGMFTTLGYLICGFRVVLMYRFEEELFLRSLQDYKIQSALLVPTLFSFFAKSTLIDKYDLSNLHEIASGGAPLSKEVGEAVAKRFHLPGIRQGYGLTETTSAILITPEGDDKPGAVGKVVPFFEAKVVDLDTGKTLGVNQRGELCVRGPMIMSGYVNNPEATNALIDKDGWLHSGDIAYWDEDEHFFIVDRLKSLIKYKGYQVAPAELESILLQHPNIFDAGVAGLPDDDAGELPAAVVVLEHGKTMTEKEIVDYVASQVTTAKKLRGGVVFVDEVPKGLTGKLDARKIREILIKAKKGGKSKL
# Outline: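 Purified P. pyralis luciferase was added to compounds (11-point series) preincubated 15 min at room temperature with substrate containing 0.013 mM D-luciferin and 0.013 mM ATP; luminescence was read after 5 min.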
# [11] = KB-3-1 Cancer Cell Toxicity qHTS against the NCATS CANVASS Library (AID 1347366); also: nearly all actives have a fitted effect of over 75% in size
# Outline: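 KB-3-1 cells (500/well) in DMEM with 10% FBS were exposed to compounds for 72 h at 37C. Viability was read by CellTiter-Glo luminescence.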
# [12] = MCF7 Cancer Cell Toxicity qHTS against the NCATS CANVASS Library (AID 1347369)
# Outline: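 MCF7 cells (500/well) were exposed 72 h at 37 °C to compounds in an 11-point series. Viability was read as ATP content by CellTiterGlo luminescence.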
# [13] = qHTS for ATAD5 Antagonist screened against the NCATS CANVASS Library (AID 1347370);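 also: HEK293T cells carrying an ATAD5 luciferase reporter co-treated with 10 µM 5-fluorouridine; series mostly up to about 46 µM; nearly all actives have a fitted effect of over 65% in size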
# Outline: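 HEK293T-ATAD5 luc reporter, 2000 cells/well; 5hr attach; cpd + 10 uM 5-FUrd; 16hr 37C, 5% CO2. Readouts: CellTiter-Fluor fluorescence (1hr), then Amplite luciferase luminescence (30min RT).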
# [14] = J3T Cancer Cell Toxicity qHTS against the NCATS CANVASS Library (AID 1347371)
# Outline: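 Dog glioma J3T, 500 cells/well; cpd 11-pt qHTS; 72 hr, 37C/5% CO2; CellTiterGlo ATP luminescence readout.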
# [15] = target: Nuclear receptor subfamily 1 group I member 3 (Homo sapiens) (UniProt Q14994); assay: qHTS for Constitutive Androstane Receptor (CAR) Agonist screened against the NCATS CANVASS Library (AID 1347373);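 also: every well also contained 1.5 µM PK11195 alongside the test compound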
# Sequence of Nuclear receptor subfamily 1 group I member 3 (Homo sapiens) (Q14994 whole entry, looked up): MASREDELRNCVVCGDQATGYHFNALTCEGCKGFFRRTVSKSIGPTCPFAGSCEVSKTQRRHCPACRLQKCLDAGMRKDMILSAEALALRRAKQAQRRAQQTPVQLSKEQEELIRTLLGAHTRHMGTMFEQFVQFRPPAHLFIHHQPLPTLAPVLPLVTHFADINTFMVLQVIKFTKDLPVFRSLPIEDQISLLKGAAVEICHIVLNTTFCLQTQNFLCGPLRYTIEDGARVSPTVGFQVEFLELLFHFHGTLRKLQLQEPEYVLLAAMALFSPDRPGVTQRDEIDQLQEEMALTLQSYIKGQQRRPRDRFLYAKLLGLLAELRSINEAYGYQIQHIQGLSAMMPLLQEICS
# Outline: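 Luciferase read-out (ONE-Glo, 30 min RT) of CYP2B6-2.2kb promoter activity in double-stable HepG2-hCAR cells after 24hr compound exposure with 1.5uM PK11195 present; viability measured first by CellTiter-Fluor.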
# [16] = 10-beta competent E. coli microbial cell viability qHTS against the NCATS CANVASS Library (AID 1347376); also: series mostly up to about 46 µM
# Outline: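 Luminescence from BacTiter-Glo ATP detection served as the viability read-out; bacteria (0.2 OD) had been incubated overnight at 37C with pin-transferred compounds at 11 concentrations.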
# [17] = qHTS for Inflammasome Signaling Inhibitors: IL-1-beta AlphaLISA screen against the NCATS CANVASS Library (AID 1347379);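 also: human THP-1 cells primed with LPS then triggered with ATP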
# Outline: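 THP-1, 1 hr compound pre-incubation, then LPS 250 ng/mL + ATP 1.25 mM (final); 16 hr total with compound; IL-1B AlphaLISA, ex 680/em 615 nm; 11-point qHTS, up to 57.5 uM final.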
# [18] = Inflammasome Signaling qHTS Counterscreen: IL-1-beta AlphaLISA counterscreen against the NCATS CANVASS Library (AID 1347381);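 also: cell-free check with purified IL-1β in medium and no THP-1 cells; series mostly up to about 57 µM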
# Outline: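 Here, no cellular stimulation occurs; compounds in an 11-point series meet 4 pg purified IL-1-beta directly. Bead-based AlphaLISA detection follows (1 h acceptor/antibody, then 30 min donor, dark, room temperature), with excitation at 680 nm.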
# [19] = Cytotoxicity qHTS for assessment of Hepg2 cells membrane integrity screened against the NCATS CANVASS Library (AID 1347387)
# Outline: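 LDH release read by fluorescence (560 nm ex/590 nm em) after CytoTox-ONE addition and 10 min RT; signal tracks lysed cells. HepG2, 2000 cells/well, plated overnight; compound 5 hr, 37C, 5% CO2, final 0.59 nM - 46 uM, 11 points.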
# [20] = Viability qHTS for inhibitors of the SERCaMP assay screened against the NCATS CANVASS Library (AID 1347400); also: series mostly up to about 92 µM; nearly all actives have a fitted effect of over 70% in size
# Outline: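 CellTiter-Glo luminescence readout after 48 h compound exposure (11-pnt qHTS series) of SH-SY5Y-GLuc SERCaMP MJH297 cells seeded at 1000 cells/well; bortezomib positive control.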
Structure (SMILES),Potency [1],Potency [2],Potency [3],Potency [4],outcome [5],Potency [6],Potency [7],Potency [8],Potency [9],Potency [10],Potency [11],Potency [12],Potency [13],Potency [14],outcome [15],outcome [16],Potency [17],outcome [18],outcome [19],Potency [20]
CC1(C)CCC[C@]2(C)[C@@H]1CC[C@@]13C[C@@H](CC[C@H]12)C(C)(O)C3 (stereo partly drawn),inactive,inactive,inactive,inactive,inactive,inactive,inactive,inactive,inactive,inactive,inactive,inactive,inactive,inactive,inactive,inactive,inactive,inactive,inactive,inactive
Cc1cc(O)cc2oc(C[C@H](C)O)cc(=O)c12,inactive,inactive,inactive,inactive,inactive,inactive,inactive,inactive,inactive,inactive,inactive,inactive,inactive,inactive,inactive,inactive,inactive,inactive,inactive,inactive
COc1cc(/C=C2/C(=O)N(c3ccc(O)cc3C(=O)O)[C@H](c3ccc(O)c(OC)c3)C2C(=O)Nc2ccc(O)cc2C(=O)O)ccc1O (stereo partly drawn),inactive,inactive,inactive,inactive,inactive,inactive,inactive,inactive,inactive,inactive,inactive,inactive,inactive,inactive,inactive,inactive,inactive,inactive,inactive,inactive
C[C@@]12CCC[C@@](C)(C(=O)O)[C@H]1C[C@@H](O)[C@]13C[C@H]4C[C@H](O[C@@]4(C)C1)[C@@H]23,inactive,inactive,inactive,inactive,inactive,inactive,inactive,inactive,inactive,inactive,inactive,inactive,inactive,inactive,inactive,inactive,inactive,inactive,inactive,inactive
O=C(O)[C@@]12CO[C@@]3(O)C4CCN(CC[C@H]31)[C@H]4c1c2[nH]c2ccccc12,inactive,inactive,inactive,inactive,inactive,inactive,inactive,inactive,inactive,inactive,inactive,inactive,inactive,inactive,inactive,inactive,inactive,inactive,inactive,inactive
CCC1=C2CCCN3C(=O)O[C@H]([C@H]1OC(C)=O)[C@H]23,inactive,inactive,inactive,inactive,inactive,inactive,inactive,inactive,inactive,inactive,inactive,inactive,inactive,inactive,inactive,inactive,inactive,inactive,inactive,inactive
CC(O)/C=C/C1(O)C(C)(C)CC(O)CC1(C)O (stereo not drawn),inactive,inactive,inactive,inactive,inactive,inactive,inactive,inactive,inactive,inactive,inactive,inactive,inactive,inactive,inactive,inactive,inactive,inactive,inactive,inactive
COC1C(O)C(OC(N)=O)C(Oc2ccc3c(O)c(NC(=O)c4ccc(O)c(CC=C(C)C)c4)c(=O)oc3c2C)OC1(C)C (stereo not drawn),inactive,inactive,inactive,inactive,inactive,inactive,inactive,inactive,inactive,inactive,inactive,inactive,inactive,inactive,inactive,,inactive,inactive,inactive,inactive
C[C@@H]1C(=O)[C@]23CC[C@H]1C[C@]21O[C@H]2C(C)(C)C=CC(=O)[C@]23COC1=O,inactive,inactive,inactive,inactive,inactive,inactive,inactive,inactive,inactive,inactive,inactive,inactive,inactive,inactive,inactive,inactive,inactive,inactive,inactive,inactive
CC[C@@H]1C[C@@]2(CC)OC(=O)[C@@]3(CC)OC(=O)[C@@H]1[C@@H]23,inactive,inactive,inactive,inactive,inactive,inactive,inactive,inactive,inactive,inactive,inactive,inactive,inactive,inactive,inactive,inactive,inactive,inactive,inactive,inactive
CC[C@H](C)C(NC(=O)[C@@H](NC)C(C)C)C(=O)NC1C(=O)N(C)[C@@H](C(C)O)C(=O)N[C@@H](C(C)C)C(=O)N(C)[C@@H](CC(C)C)C(=O)NC(C(C)C)C(=O)N(C)[C@@H](C(C)C)C(=O)N(C)[C@@H](Cc2c[nH]c3cccc(OC)c23)C(=O)N[C@@H](C(C)C)C(=O)N[C@@H]([C@H](O)c2ccccc2)C(=O)N[C@@H](C(C)C)C(=O)O[C@@H]1C (stereo partly drawn) (H-[NMeV][ξIle][ξThr(3R)(O-yl)][NMeThr(3ξ)]V[NMeL][ξV][NMeV][NMeTrp(4-OMe)]V[Phe(3R-OH)]V; ester 3-C),inactive,11.9 µM (active),inactive,inactive,inactive,inactive,inactive,inactive,inactive,inactive,inactive,inactive,inactive,inactive,inactive,,inactive,inactive,inactive,inactive
